Test systems include SK-MEL-2 melanoma; EKVX NSCLC; SN12C renal; UO-31 renal; TK-10 renal; ACHN renal; CAKI-1 renal; A498 renal; CCRF-CEM leukemia; MOLT-4 leukemia; SR leukemia; RPMI-8226 leukemia; OVCAR-8 ovarian; OVCAR-5 ovarian; OVCAR-4 ovarian; SK-OV-3 ovarian; IGROV1 ovarian; OVCAR-3 ovarian; HS 578T breast; NCI/ADR-RES ovarian.
Test in all cases: NCI-60 one-dose screen, 48 h (100 = growth as untreated, 0 = no growth, -100 = all killed)
What all share (conditions): 10 µM unless noted

Compounds without any hit were thinned out: in the full panel of roughly 83,000, 20% have a hit.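 Growth was measured after 48 h exposure to one concentration of compound in 96-well plates. Values under 10 count as active.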 Values without a mark were called inactive. The source made the active and inactive calls.

Take `CCOC(=O)C1=C(C)C(Cl)=N/C1=C\c1[nH]c(Cl)c(C)c1C(=O)OCC`: the growth with SK-MEL-2 melanoma was 109%; in the assay on EKVX NSCLC, 99.5%; with SN12C renal, 100%; in the assay on UO-31 renal it was 86.5%; in the assay on TK-10 renal, 109%; in the assay with ACHN renal, 107%. The growth is 94.5% in the assay with CAKI-1 renal; 104% with A498 renal; 51.9% in the assay on CCRF-CEM leukemia; 80.3% with MOLT-4 leukemia; 86.3% in the assay with SR leukemia; 65.1% with RPMI-8226 leukemia. Also, the growth was 99.1% in the assay with OVCAR-8 ovarian; 124% in the assay with OVCAR-5 ovarian; 95.4% with OVCAR-4 ovarian; 81.8% in the assay with SK-OV-3 ovarian; 112% with IGROV1 ovarian; 116% in the assay on OVCAR-3 ovarian. Moreover, the growth is 103% in the assay with HS 578T breast and 104% in the assay on NCI/ADR-RES ovarian.
As for `NC(=O)c1c(NC(=O)c2cccc(C(F)(F)F)c2)sc2c1CCC(=O)C2`, the growth was -18.5% (active) with SK-MEL-2 melanoma; 9.15% (active) with EKVX NSCLC; 3.64% (active) with SN12C renal; -95.9% (active) in the assay with UO-31 renal; 5.23% (active) in the assay on TK-10 renal; -93.4% (active) in the assay on ACHN renal. Moreover, the growth in the assay on CAKI-1 renal is -55% (active); in the assay with A498 renal, 53.2%; in the assay on CCRF-CEM leukemia, 0.959% (active); with MOLT-4 leukemia it was -18.1% (active); with SR leukemia, -13.2% (active); in the assay on RPMI-8226 leukemia, -22.5% (active). The growth with OVCAR-8 ovarian is 13.6%; with OVCAR-5 ovarian it was 12.8%; in the assay with OVCAR-4 ovarian, -92.2% (active); in the assay on SK-OV-3 ovarian, 1.42% (active); in the assay on IGROV1 ovarian it was -6.14% (active); in the assay on OVCAR-3 ovarian it was -37.6% (active). The growth was 9.53% (active) in the assay on HS 578T breast and -2.23% (active) in the assay with NCI/ADR-RES ovarian.
As to `C=C1C(=O)O[C@H]2[C@H]1CC/C(COC(=O)/C=C\C(=O)NCc1ccc(Cn3c(=O)sn(CCCl)c3=O)cc1)=C\CC[C@@]1(C)O[C@@H]21`, the growth in the assay on SK-MEL-2 melanoma was 85.8%; in the assay with EKVX NSCLC, 86.2%; in the assay on SN12C renal, 89.9%; with UO-31 renal, 79.9%; with TK-10 renal, 60.9%; in the assay on ACHN renal, 44.2%. In addition, the growth with CAKI-1 renal was 47.9%; in the assay with A498 renal it was 132%; in the assay with CCRF-CEM leukemia, 7.92% (active); with MOLT-4 leukemia, 35.1%; in the assay with SR leukemia, 15.5%; in the assay with RPMI-8226 leukemia, 74.8%. Further, the growth is 86.9% in the assay with OVCAR-8 ovarian; 91% in the assay on OVCAR-5 ovarian; 96.3% in the assay with OVCAR-4 ovarian; 115% in the assay with SK-OV-3 ovarian; 34.8% with IGROV1 ovarian; 36.2% in the assay with OVCAR-3 ovarian. In addition, the figures for the growth in the assay with HS 578T breast and with NCI/ADR-RES ovarian were 110% and 108%, respectively.
As to `C=C1C(=O)O[C@H]2[C@H]1CC/C(COC(=O)CSCSCC(=O)OC/C1=C/CC[C@@]3(C)O[C@H]3[C@H]3OC(=O)C(=C)[C@@H]3CC1)=C\CC[C@@]1(C)O[C@@H]21`, the growth is 59% in the assay on SK-MEL-2 melanoma; 15.9% in the assay on EKVX NSCLC; 5.07% (active) in the assay on SN12C renal; -0.857% (active) in the assay on UO-31 renal; 15.3% in the assay with TK-10 renal; 7.98% (active) in the assay with ACHN renal. Besides, the growth in the assay on CAKI-1 renal was 15.9%; in the assay on A498 renal, 83.6%; with CCRF-CEM leukemia, -35% (active); with MOLT-4 leukemia, -15.3% (active); in the assay on SR leukemia it was -16.4% (active); with RPMI-8226 leukemia, -31.2% (active). Moreover, the growth with OVCAR-8 ovarian was 5.96% (active); with OVCAR-5 ovarian it was 30.1%; with OVCAR-4 ovarian it was 50.5%; in the assay with SK-OV-3 ovarian it was 104%; in the assay with IGROV1 ovarian, 0.96% (active); in the assay on OVCAR-3 ovarian, -21.4% (active). Further, the results for the growth in the assay with HS 578T breast and with NCI/ADR-RES ovarian were 23.1% and 62.4%, respectively.
Turning to `NNCCc1ccc(NC(=O)CCCc2ccc(C(=O)Nc3ccccc3N)cc2)cc1`, the growth in the assay with SK-MEL-2 melanoma was 42.6%; in the assay on EKVX NSCLC, 81.7%; in the assay with SN12C renal, 80.1%; in the assay on UO-31 renal, 69.5%; in the assay with TK-10 renal, 32.5%; with ACHN renal it was 89.2%. In addition, the growth in the assay on CAKI-1 renal is 80.6%; with A498 renal, 60.9%; with CCRF-CEM leukemia it was 0.638% (active); with MOLT-4 leukemia, 27.9%; in the assay with SR leukemia it was 55.2%; in the assay with RPMI-8226 leukemia, 41.8%. The growth with OVCAR-8 ovarian was 45.6%; in the assay with OVCAR-5 ovarian, 74%; with SK-OV-3 ovarian, 79.3%; with IGROV1 ovarian it was 86.8%; with OVCAR-3 ovarian it was 75%; with HS 578T breast, 77.8%. Moreover, the growth with NCI/ADR-RES ovarian is 85%.
As to `O=C(NNC(=O)c1ccc(NC(=O)c2ccccn2)cc1)Nc1ccc2ccccc2c1`, the growth in the assay on SK-MEL-2 melanoma was 114%; with EKVX NSCLC, 113%; in the assay with SN12C renal it was 101%; in the assay on UO-31 renal, 82.5%; in the assay on TK-10 renal, 111%; in the assay with ACHN renal, 104%. Moreover, the growth is 106% in the assay with CAKI-1 renal; 137% in the assay with A498 renal; 104% in the assay with CCRF-CEM leukemia; 108% in the assay on MOLT-4 leukemia; 126% with SR leukemia; 109% with RPMI-8226 leukemia. The growth is 102% with OVCAR-8 ovarian; 121% in the assay on OVCAR-5 ovarian; 106% in the assay with OVCAR-4 ovarian; 115% in the assay on SK-OV-3 ovarian; 109% in the assay with IGROV1 ovarian; 126% with OVCAR-3 ovarian. Moreover, the growth in the assay on HS 578T breast is 111%; in the assay with NCI/ADR-RES ovarian, 106%.
Consider `O=C(O)COc1ccc(Cl)c(Cl)c1`, for which the growth with SK-MEL-2 melanoma is 118%; with EKVX NSCLC, 104%; with SN12C renal, 114%; in the assay with UO-31 renal it was 108%; in the assay with TK-10 renal it was 116%; with ACHN renal it was 107%. Also, the growth is 107% in the assay with CAKI-1 renal; 110% in the assay with A498 renal; 100% in the assay on CCRF-CEM leukemia; 101% with MOLT-4 leukemia; 93.7% in the assay on SR leukemia; 101% with RPMI-8226 leukemia. Further, the growth is 105% with OVCAR-8 ovarian; 106% with OVCAR-5 ovarian; 113% with OVCAR-4 ovarian; 105% in the assay on SK-OV-3 ovarian; 107% in the assay with IGROV1 ovarian; 123% in the assay on OVCAR-3 ovarian. The growth with HS 578T breast is 123%; with NCI/ADR-RES ovarian, 106%.

Source of the values: PubChem BioAssay (NCI).
